The assay in a line: NCI Yeast Anticancer Drug Screen. Data for the sgs1 mgt1 strain (AID 161).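 Further: 0% = growth of cultures given vehicle only.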 The conditions noted are these: S. cerevisiae sgs1 mgt1 strain, active compounds read high. As to the method:
Growth inhibition of yeast strains with defined genetic alterations is measured as a screen for potential anti-cancer activity. Selected strains with alterations in DNA damage repair or cell cycle control were exposed to compounds and growth inhibition was measured relative to vehicle treated controls. The strain used in this assay is sgs1 mgt1

The mark [1] stands for this setting: at 5.0 µM (retest, dose inferred, filed as 0.5).
The mark [2] stands for this setting: at 50.0 µM (retest, dose inferred, filed as 5.0).

Several values for one entry are separate records, joined by “and”; a condition that tells them apart may be missing. Equal entries are not always repeated. About 79,000 compounds went through this panel and 15% of them were active in at least one assay; those are over-represented in the sample as a whole. A number with no mark means an inactive call. Activity calls are given as the source filed them. No stated cut-off is given here; in the data, active means growth inhibition above about 70%; inactive means the rest.

Regarding `Cc1ccc2[nH]cc(CC(=O)O)c2c1`, the growth inhibition is, setting by setting: under setting [1], 99% (active); under setting [2], 100% (active).

In the case of `CCCCCCN(CCCCCC)CCCNc1nccc2ccccc12`, the growth inhibition under setting [1] was 2%, the growth inhibition under setting [2] is 88% (active) and the growth inhibition (at 50.0 µM) is 56.9%.

Regarding `Fc1cccc(F)c1C1SCc2nc3cc4ccccc4cc3n21` (stereo unspecified), the growth inhibition runs as follows: under setting [1], 23%; under setting [2], 47%; (at 50.0 µM) 78.5% (active).

`Cc1cc(C)c(C#N)c(Sc2nc(C)c([N+](=O)[O-])c(C)c2C#N)n1`: the growth inhibition runs as follows: under setting [1], 49%; under setting [2], 54%; (at 50.0 µM) 84.5% (active).

Regarding `O=C(/C=C/c1ccccc1)CCC1C(=O)c2ccccc2C1=O`, the growth inhibition was 14% under setting [1], 42% under setting [2] and 1.05% (at 50.0 µM).

On to `CC1OC(OC2C(OC3CCC4(C)C(CCC5(C)C4CC=C4C6CC(C)(C)CCC6(C(=O)O)CCC45C)C3(C)CO)OCC(O)C2O)C(O)C(O)C1O` (stereo unspecified), for which the growth inhibition by setting is: under setting [1], 95% (active); under setting [2], 99% (active); (at 50.0 µM) 90.3% (active).

In the case of `O=C(c1ccccc1)C(Br)C(Br)c1ccccc1` (stereo unspecified), the growth inhibition under setting [1] was 38%, the growth inhibition under setting [2] was 97% (active) and the growth inhibition (at 50.0 µM) is 43.2%.

Take `Cc1ccc2c(c1)sc(-c1ccc(N(C)C)cc1)[n+]2C`: the growth inhibition was 45% under setting [1], 98% (active) under setting [2] and 91.8% (active) (at 50.0 µM).

Consider `Cc1ccccc1N=NC(C#N)C#N`, for which the growth inhibition by setting is: under setting [1], 85% (active); under setting [2], 100% (active).

As for `CCCc1cc(=O)oc2c3c(c4c(c12)OC(C)(C)CC4)OC(C)[C@H](C)[C@@H]3O` (stereo partly specified), the growth inhibition is 28% under setting [1], 90% (active) under setting [2] and 80.2% (active) (at 50.0 µM).

For `O=C1Nc2ccc(Br)cc2C1=O`, the growth inhibition under setting [1] is -5%, the growth inhibition under setting [2] is 42% and the growth inhibition (at 50.0 µM) was 99.8% (active).

Regarding `CC(C)(C)N/N=C(/Cc1nc2c3c(ccc2[nH]c1=O)C(=O)c1ccccc1C3=O)C(=O)NC1=C(Cl)C(=O)c2ccccc2C1=O`, the growth inhibition is 27% under setting [1], 77% (active) under setting [2] and 67.8% (at 50.0 µM).

Regarding `CC12CCC(O)CC1=CCC1C2CCC2(C)C3=NN=CC3CC12` (stereo unspecified), the growth inhibition under setting [1] was 35%, the growth inhibition under setting [2] is 100% (active) and the growth inhibition (at 50.0 µM) was 98.5% (active).

For the compound `C=CCOC(=O)C(C)OC(=O)C(C)O` (stereo unspecified), the growth inhibition (at 50.0 µM) was 13.6% and -3.75%.

For the compound `O=C(O)c1cc([N+](=O)[O-])c2c(c1)P(=O)(O)c1cc(C(=O)O)cc([N+](=O)[O-])c1O2`, where the note is “at 50.0 µM”, the growth inhibition is 7.65% and 4.55%.

Turning to `OCC(O)C1OC(Oc2ccccc2)C(O)C(O)C1O` (stereo unspecified), the growth inhibition (at 50.0 µM) was -6.75% and 4.1%.

Turning to `CC(OC(=O)c1ccccc1)C(OC(=O)c1ccccc1)C(OC(=O)c1ccccc1)c1cnn(-c2ccccc2)n1` (stereo unspecified), for the setting “at 50.0 µM”, the growth inhibition was 24.8% and 3.35%.

Source of the values: PubChem BioAssay (NCI).
